We go through 40 molecules from PubChem BioAssay (NCI).

About 83,000 compounds went through this panel and 20% of them were active in at least one assay; those are over-represented in the sample as a whole.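 Cells were grown in 96-well plates and exposed to the test compound at a single concentration for 48 hours; results are reported as percent growth, with values below 10 considered active.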 Unmarked numbers belong to inactive results. The source made the active and inactive calls.

This assay deals with A498 renal. The assay is described as follows: NCI-60 one-dose screen, 48 h (100 = growth as untreated, 0 = no growth, -100 = all killed). The settings on record: 10 µM unless noted. As for the experimental part:
Growth inhibition of the A498 human tumor cell line is measured as a screen for anti-cancer activity. Cells are grown in 96 well plates and exposed to the test compound for 48 hours. Compounds are tested at a single concentration, which is 10^-5 M for most compounds. The reported endpoint is percent growth (GI% or GIPRCNT), where numbers from 0 - 100% represent growth inhibition, and numbers from -100% - 0 represent cell death. For example, a value of 40 represents 60% growth inhibition. A value of 0 means no net growth occurred over the course of the experiment. A value of -40 indicates 40% of cells at the beginning of the experiment died by the end of the experiment. A value of -100 means all cells are dead at the end of the experiment.
NCI-60 Human Tumor Cell Lines Screen was performed using the standard one-dose NCI protocol, which is described in more detail at https://dtp.cancer.gov/discovery_development/nci-60/default.htm.
Compounds with GIPRCNT values below 10 were considered active. Activity score was based on GIPRCNT using the following formula: […]
Score is 0 for GIPRCNT values of 100 or above, 50 for GIPRCNT values of 0, and 100 for GIPRCNT values of -100.
Regarding `Cc1ccc(OCCOCCOCCOc2ccc(C)n(O)c2=S)c(=S)n1O`, the growth is 52.5%.

For `Cc1nc2sc(C(=O)Nc3cccc4ccccc34)c(N)c2cc1C(=O)c1ccccc1`, the growth was -10.9% (active).

Regarding `N#C/C(=C\c1ccc(-c2cccc(Cl)c2)o1)C(=O)Nc1ncc(Cc2ccc(Cl)cc2)s1`, the growth was 74.1%.

In the case of `O=C(Nc1cccnc1Nc1ccccc1)c1cn(Cc2cccc(Oc3ccccc3)c2)nn1`, the growth was 45.3%.

Take `COc1cc(/C=C/c2cn[nH]c2-c2ccc(C)cc2)cc(OC)c1OC`: the growth is 33.8%.

As to `COC(=O)[C@@]12CC=C(C)[C@]3(C[C@H](c4ccoc4)OC3=O)[C@H]1C=C[C@@H](O)[C@@]2(O)C(=O)OC`, the growth is 109%.

On to `Cn1c(=O)c2[nH]c(SC/C(=N/O)c3ccc(Br)cc3)nc2n(C)c1=O`, for which the growth was -80% (active).

As to `C=C(C)[C@@H]1CC[C@]2(C)[C@H](C=CC3=C4C[C@@](C)(CO)CC[C@]4(C)CC[C@]32C)[C@@]1(C)CCCN`, the growth is 68.3%.

For the molecule `Cc1ncc(C(=O)Nc2ccc(CN3CCN(C)CC3)c(C(F)(F)F)c2)cc1C#Cc1cnc(N)c2ccc(C#N)cc12`, the growth is -41% (active).

Regarding `COc1ccc2c(c1)C(C)Cc1c(ncnc1-n1cnc3cc(C)ccc31)N2C` (stereo not given), the growth was 6.42% (active).

As to `COc1cccc(CNc2c3ccccc3nc3ccccc23)c1OC`, the growth is -4.13% (active).

As to `CCOC(=O)C(CCN(C)C)c1ccccc1` (stereo not given), the growth was 107%.

Consider `CC1(C)N=C(N)N=C(N)N1c1cc(Cl)ccc1Cl`, for which the growth was 83.8%.

For `N#Cc1c(-c2ccc(Cl)cc2)nc(NN=Cc2ccc[nH]2)nc1N1CCOCC1`, the growth was 31.7%.

For `O=C1/C(=C/c2c[nH]c(=O)[nH]c2=O)SC(=S)N1Cc1ccccc1`, the growth was 99.9%.

Take `CCOC(=O)c1c(C)nc2ccccc2c1/C=C/c1ccc(F)cc1`: the growth was 75.4%.

Turning to `O=C1Nc2ccccc2/C1=N/N1C(=O)CN(CCCl)C1=O`, the growth is 95.6%.

Turning to `COc1ccc2c(c1)oc1c(C)c3c(c(C)c12)C(=O)N(CCOS(C)(=O)=O)C3=O`, the growth is 129%.

Consider `C=C(c1ccc(C(=O)O)c(F)c1)c1cc2c(cc1C)C(C)(C)CCC2(C)C`, for which the growth is 95.8%.

`Cc1cccc(N2C(=O)/C(=C/C(Cl)=C/c3ccc([N+](=O)[O-])cc3)SC2=S)c1C`: the growth was 61.1%.

For `C1CCC(N2CN3c4nonc4N4CN(C5CCCCC5)CN5c6nonc6N(C2)C3C45)CC1` (stereo not given), the growth was 92.9%.

Regarding `COc1cc2c(c(OC)c1OC)C(=O)CC(c1cccc(C(=O)Nc3ccccc3Br)c1)O2` (stereo not given), the growth is 91%.

For `COc1cc(-c2ccc(-c3ccc(C(=N)N)cc3)s2)cc(OC)c1OC`, the growth was 89.2%.

Consider `C=C(C)[C@@H]1CC[C@]2(C(=O)N3CCN(C)CC3)CC[C@]3(C)[C@H](CC[C@@H]4[C@@](C)(CCC(=O)O)[C@H](C(=C)C)CC[C@]43C)[C@@H]12`, for which the growth is 53%.

As for `COC(=O)c1c(C)nc(C)c2c1C(=O)C=C(NCc1ccccc1)C2=O`, the growth is 124%.

With `O=C(CCCCCCCC(=O)N1CCCCC1)N1CCCCC1`, the growth is 94.2%.

Take `COc1ccc(-c2cc(-c3cc(OC)ccc3OC)nc(SCC(C)=O)c2C#N)cc1`: the growth was 39%.

Take `Oc1c(CN2CCC(N3CCOCC3)CC2)cc(Cc2cc(CN3CCC(N4CCOCC4)CC3)c(O)c3ncccc23)c2cccnc12`: the growth is 69.1%.

As for `CC(C)(Sc1cc(C(C)(C)C)c(O)c(C(C)(C)C)c1)Sc1cc(C(C)(C)C)c(OC(=O)CCC(=O)O)c(C(C)(C)C)c1`, the growth is 63.6%.

Consider `COc1c2c(cc3c1C(=O)N[C@@H]1[C@@H](O)[C@@H](O)[C@H](O)C[C@@H]31)OCCO2`, for which the growth was 104%.

Take `C=CC(CC(c1ccccc1)(c1ccccc1)c1ccccc1)N(CC)CC` (stereo not given): the growth is 66.3%.

In the case of `CCCCO[C@@H]1C=C2[C@H]3CC(C)(C)C(=O)C[C@]3(C(=O)O[C@@H]3O[C@H](CO[C@@H]4O[C@H](CO)[C@@H](OC5OC(C)C(O)C(O)C5O)[C@H](O)[C@H]4O)[C@@H](O)[C@H](O)[C@H]3O)CC[C@@]2(C)[C@]2(C)CC[C@H]3C(C)(C)C(=O)CC[C@]3(C)[C@@H]12` (stereo not given in full), the growth is 93.9%.

In the case of `C[C@H](c1nc2ccc(C#N)cc2[nH]1)[C@H]1CC[C@H]2[C@@H]3CCC4=CC(=O)CC[C@]4(C)[C@H]3CC[C@]12C`, the growth is 14.5%.

For `CCN(CC)CCCNc1cc(OC)c(OC)c2cccnc12`, the growth was 81.8%.

As to `O=C1/C(=C/c2cccc(Br)c2)COc2ccc(O)cc21`, the growth is 99.5%.

Take `CN(C)c1ccc(C(=S)c2ccc(N(C)C)cc2)cc1`: the growth was 62.6%.

Take `Fc1cc2[nH]ncc2c2c3c(c(-c4cn[nH]c4C(F)(F)F)nc12)CCCC3`: the growth was -63.9% (active).

As to `COc1ccccc1/C=C/C(=O)Nc1ccc(F)cc1`, the growth is 102%.

Turning to `Cn1cc(-c2nonc2-c2c[nH]c3ccccc23)c2cc(Br)ccc21`, the growth is 40.3%.

Take `O=C1O[C@@H](c2ccccc2Cl)[C@@H]2c3cc4c(cc3CCN12)OCO4`: the growth was 82.8%.
